The sample as a whole holds a higher share of hits than the screen did.
BJeLR viab HTS: compounds reducing viability of BJeLR cells. BJeLR fibroblasts viability, CellTiterGlo ATP luminescence, 48 h; HRASV12, hTERT and SV40 LT/ST transformed. viability loss activity score, % (no concentration beside the values). 30,000 compounds, 0.64% hits; in the data active = viability loss activity score above about 50%;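 also: higher score means fewer live cells and less ATP luminescence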
Hedgehog inh: Sonic Hedgehog pathway inhibition; Shh-LIGHT2 Gli-luciferase reporter, 30 h; 22,000 compounds, 2.1% hits; AID 2313; inhibition, % (no concentration beside the values);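 active = mean inhibition across valid replicates above about 65%, limit read from the data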;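 also: pathway switched on by Shh-conditioned medium diluted 1 in 25 in low serum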
MITF inh: blocks MITF activity. TRPM1 promoter luciferase, luminescence, 24 h. inhibition, % (no concentration beside the values). 37,000 compounds, 0.28% hits; in the data active = inhibition above about 85%;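 also: human melanocyte line stably carrying TRPM1 promoter luciferase reporter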
Of the large screens only hits and unclear results are named; the others gave an inactive call.

Cc1cccc(C)c1NC1=NCCS1	none (no result: Hedgehog inh, MITF inh)
COc1cc2c(cc1O)CCNC2C (centres undefined)	none
COc1ccc2c(c1OC)C(=O)O[C@H]2[C@H]1c2cc3c(cc2CCN1C)OCO3	none
Oc1ccc2c3c1OC1[C@@H](O)CC[C@@]4(O)[C@@H](C2)N(CC2CCC2)CC[C@]314 (some centres undefined)	none
COc1ccc(CN2CCN(Cc3ccccc3C)CC2)cc1	none (no result: Hedgehog inh, MITF inh)
C/C=C(\C)[C@H](O)[C@H](C)/C=C(C)/C=C/C/C(C)=C/Cc1[nH]c(OC)c(OC)c(=O)c1C	MITF inh 96.2
CCN(CC)c1nc2ccccc2c(=O)n1-c1ccccc1	none (no result: Hedgehog inh, MITF inh)
CC(C)N(C(=O)CCl)c1ccccc1	Hedgehog inh 70.5
COC(=O)[C@@]12C(=O)C(C)C(=O)[C@]1(C)C(C)=C[C@H]1[C@]3(C=O)CC[C@H](OC(C)=O)C(C)(C)[C@H]3CC[C@@]12C (some centres undefined)	none (no result: BJeLR viab HTS, MITF inh)
Cc1cc(Br)c(NC(=O)C2C(C)(C)C2(C)C)c(Br)c1	Hedgehog inh 64.6
C[C@H]1CC[C@@H]2[C@@H](C)[C@H]3[C@H](C[C@H]4[C@@H]5CC=C6CC(O[C@@H]7O[C@H](CO)[C@@H](O)[C@H](O[C@@H]8O[C@H](CO)[C@@H](O)[C@H](O)[C@H]8O)[C@@H]7O[C@@H]7O[C@@H](C)[C@H](O)[C@@H](O)[C@H]7O)CC[C@]6(C)[C@H]5CC[C@]34C)N2C1 (some centres undefined)	BJeLR viab HTS 80.9
CC(=O)NC1C(OC2OC(CC(O)C3OC(n4ccc(=O)[nH]c4=O)C(O)C3O)C(O)C(O)C2NC(=O)/C=C/CCCCCCCCCC(C)C)OC(CO)C(O)C1O (centres undefined)	Hedgehog inh 107.9
O=[N+]([O-])c1ccc(O)c([N+](=O)[O-])c1	MITF inh 104.8
COc1cc2c(cc1OC)-c1c(OC)c(OC)c(N)c3c1[C@H](C2)N(C)CC3	none (no result: Hedgehog inh, MITF inh)
CCc1cccc(C)c1N(C(=O)CCl)C(C)COC (centres undefined)	none
COc1cc([C@@H]2c3cc4c(cc3[C@@H](O)C3COC(=O)C32)OCO4)cc(OC)c1O (some centres undefined)	BJeLR viab HTS 50.0, Hedgehog inh 90.3
Cc1c(O)c(C(=O)O)c(O)c2c1[C@H](C)[C@@H](C)OC2=O	none
CCNCC(O)c1cccc(OC(=O)c2ccccc2C)c1 (centres undefined)	none (no result: Hedgehog inh, MITF inh)
CC1(C)C(C(=O)Nc2ccccc2C#N)C1(C)C	none
C[C@@H]1C(=O)O[C@H]2[C@H]1CC[C@@]1(C)C=CC(=O)[C@@]3(C)O[C@@]213	none
CCC(C)[C@H]1C(=O)O[C@H](C(C)C)C(=O)N(C)[C@@H](C(C)CC)C(=O)O[C@H](C(C)C)C(=O)N(C)[C@@H](C(C)CC)C(=O)O[C@H](C(C)C)C(=O)N1C (some centres undefined)	BJeLR viab HTS 90.5, Hedgehog inh 103.9, MITF inh 96.1
C[C@H]1CC[C@@H]2[C@@H](C)[C@H]3[C@H](C[C@H]4[C@@H]5CC=C6C[C@@H](O[C@@H]7O[C@H](CO)[C@H](O)[C@H](O[C@@H]8O[C@H](CO)[C@@H](O)[C@H](O)[C@H]8O)[C@H]7O[C@@H]7O[C@@H](C)[C@H](O)[C@@H](O)[C@H]7O)CC[C@]6(C)[C@H]5CC[C@]34C)N2C1	none
CC[C@H]1CN2CCc3cc(OC)c(OC)cc3[C@@H]2C[C@@H]1C[C@H]1NCCc2cc(O)c(OC)cc21	BJeLR viab HTS 93.6, Hedgehog inh 85.9, MITF inh 88.1
O=C(O)C1C2CCC(O2)C1C(=O)NCCc1ccccc1 (centres undefined)	none (no result: BJeLR viab HTS, Hedgehog inh)
COc1ccc2c(c[n+](C)c3c4cc5c(cc4ccc23)OCO5)c1OC	BJeLR viab HTS 78.9
COc1ccc2c(c1OC)CN1CCc3cc4c(cc3C1C2)OCO4 (centres undefined)	none
c1cncc(C2Nc3ccccc3-n3cccc32)c1 (centres undefined)	none
COc1cc([C@@H]2c3cc4c(cc3[C@H](OC(C)=O)[C@H]3COC(=O)[C@@H]23)OCO4)cc(OC)c1OC	none
COc1cc(C2c3cc4c(cc3CC3COC(=O)C32)OCO4)cc(OC)c1OC (centres undefined)	BJeLR viab HTS 63.9, Hedgehog inh 80.0
C=CC/C=C\C/C=C\CCCCCCCc1cc(O)cc(O)c1	none (no result: BJeLR viab HTS)
Cc1ccnc(NC(c2ccccc2[N+](=O)[O-])c2ccc3ccc(C)nc3c2O)c1 (centres undefined)	none (no result: BJeLR viab HTS, Hedgehog inh)
CCCC(=O)O[C@@H]1[C@@H](C)[C@@]2(O)[C@@H](C=C(CO)C[C@]3(O)C(=O)C(C)=C[C@@H]23)[C@@H]2C(C)(C)[C@]12OC(=O)CCC	Hedgehog inh 69.7
c1cncc(C2N=C(c3cnccn3)NN2)c1 (centres undefined)	none

High-throughput results from PubChem.
